Screening data: PubChem BioAssay, National Center for Advancing Translational Sciences (NCATS)
gsp agonist = gsp mutant agonism; gsp mutant cells, cAMP HTRF, 30 min; Potency, µM (series often up to 76.9 µM), without a hit: at the highest dose activation (cAMP increase), most hits filed as activators; hit rate 0.13% among 340,000; AID 624287; active = well fitted activation curve with a large enough effect; inconclusive = small, poorly fitted or top-dose-only effect, or another doubt; inactive = no such curve, though single readings can be large or run the other way; cell line not stated here;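 also: phosphodiesterase inhibitor Ro 20-1724 added with compounds to block cAMP breakdown; potency is read from the fitted curve at half-maximal effect; nearly all actives have a fitted effect of over 60% in size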
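Cells in DMEM/10% FBS with G418 were pretreated with compounds in DMSO plus […] (300 uM stock) for 30 min at 37C. cAMP was measured by HTRF (cAMP-d2 plus anti-cAMP antibody-K) after 30 min at room temperature.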
RXFP1 antagonist = RXFP1 (human) relaxin receptor antagonism; HEK293-RXFP1, relaxin-stimulated cAMP HTRF, 30 min; stronger effect = lower value; hit rate 0.59% among 350,000; activity change, negative = inhibition, % at 57.5 µM; AID 1259400;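 active = activity change of -60% or lower, but not beyond a set lower limit; inconclusive = change between -60% and -40%, or beyond the set limit; inactive = change above -40%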; also: % is scaled to controls: 0 for no effect and ±100 for the full control effect
gsp antagonist = gsp mutant antagonism | hit rate 0.4% among 340,000 | gsp-mutant cells, cAMP HTRF, 30 min | Potency, µM (series often up to 76.9 µM), inactives show at the highest dose activity change, negative = inhibition, most hits filed as inhibitors; calls by dose curve; cell line not stated here;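 also: intracellular cAMP measured with PDE inhibitor Ro 20-1724 present during compound exposure; potency is read from the fitted curve at half-maximal effect; % is scaled to controls: 0 for no effect and ±100 for the full control effect; nearly all actives have a fitted effect of over 65% in size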
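Cells in G418 medium, seeded 16-24 h, 37C; buffer exchange to DPBS + 1 mM CaCl2, 0.5 mM MgCl2, 0.05% BSA; cpds in DMSO + […] (300 uM stock), 30 min 37C; HTRF cAMP detection.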
RXFP1 agonist = agonists of human relaxin receptor RXFP1; AID 2676; Q9HBX9; HEK293T-RXFP1 cAMP TR-FRET, 30 min; response scale: percent of porcine relaxin response, buffer zero; Potency, µM (doses to about 57.5 µM), inactives show at the top dose activation, most hits filed as activators; hit rate 0.3% among 370,000; active = well fitted activation curve with a large enough effect; inconclusive = small, poorly fitted or top-dose-only effect; also: potency is read from the fitted curve at half-maximal effect; % is scaled to controls: 0 for no effect and ±100 for the full control effect; nearly all actives have a fitted effect of over 60% in size
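Agonist response is measured as cAMP accumulation in an RXFP1-transfected HEK293T line under PDE4 inhibition. Values are scaled between buffer-only and 29 nM porcine relaxin, and EC50s come from standard Hill equation fits.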
pAkt inh = blocks phosphorylation of Akt. activity change, % for hits at 50 µM. Neuro2A IGF-stimulated pAkt S473 HTRF, 20 min; stronger effect = lower value. hit rate 0.32% among 360,000. AID 651550; in the data active = activity change below about -80%; inconclusive = mostly about -51% to -80%; also: % is scaled to controls: 0 for no effect and ±100 for the full control effect
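Neuro2A cells (4,500/well, DMEM with 0.5% FBS) were treated with compound at a single 50 µM final concentration, stimulated with 6 nM IGF for 20 min at 37 °C, and lysed. Phospho-Akt Ser473 was read by HTRF as 665/615 ratio ×10^4.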
Active calls of the source: *; i = inactive; ? = inconclusive; · = no result given; ! = repeats disagree; [ ] = another dose, or the depositor's remark. This is a sample that favours compounds with a hit; in the whole collection about 1.2% have one here.

SMILES	gsp agonist	RXFP1 antagonist	gsp antagonist	RXFP1 agonist	pAkt inh
CCOC(=O)C1=C(CC)Nc2ccccc2N=C1NC(=O)Nc1ccc(Cl)c(Cl)c1	-7%	-14	32µM*	1%	i
COc1ccc(N(C(=O)COc2c(C)cccc2C)S(=O)(=O)c2ccc(Cl)cc2)cc1	·	3	·	1%	·
CC(C)(C)c1cc(=O)[nH]c(SCc2ccccc2Cl)n1	-9%[15.4 µM]	-74*	6%	0%	i
O=[N+]([O-])c1c(Nc2ccccc2O)cc(Cl)c2nonc12	-18%	-75*	-21%	-2%	i
CCOC(=O)c1ccc(NC(=O)c2sc3nc(N4CCOCC4)c4c(c3c2N)CCCC4)cc1	18µM*	28	-2%	9%	·
c1ccc(CN2CCN(C(c3ccccc3)c3ccccc3)CC2)cc1	50%[15.4 µM]	-104*	3%	1%	i
S=C(Nc1cccnc1)Nc1cccc2cnccc12	3%[15.4 µM]	-2	4%	4%	i
Cc1cccc(-c2nc(CSCC(=O)N3CCN(c4ccccn4)CC3)c(C)o2)c1	-14%	-6	32µM*	-2%	i
O=C(CN1C(=O)c2ccc(Br)cc2C1=O)NCC1CCCO1 (stereo unspecified)	7.1µM*	11	13%	?	i
Cc1ccc(NC(=S)C2=C(O)c3sccc3N(C)S2(=O)=O)cc1	0%	6	?	-1%	i
O=C(Nc1ccc2c(c1)OCCO2)C1CCCN(S(=O)(=O)c2cccs2)C1 (stereo unspecified)	-31%	-11	-17%	0%	-108%*
C#CCOC(=O)Nc1cccn(Cc2c(Cl)cccc2Cl)c1=O	?	-2	-18%	0%	-120%*
CCOC(=O)c1sc(NC(=O)Cn2nnc3sc4c(c3c2=O)CCCC4)nc1C	-22%	1	-10%	2%	i
Oc1ccc(COC2CCCC2)c2cccnc12	·	·	·	-1%	·
CCCCC(=O)O[C@]1(C(=O)CO)[C@@H](C)C[C@H]2[C@@H]3CCC4=CC(=O)C=C[C@]4(C)[C@@]3(F)[C@@H](O)C[C@@]21C	·	-9	·	·	·
O=C(COc1ccc(C(=S)N2CCOCC2)cc1)N1CCOCC1	-56%	-4	6%	-1%	i
CCOC(=O)C1=C(CN2CCN(c3ccccc3)CC2)NC(=O)NC1c1ccc(C)cc1 (stereo unspecified)	·	·	·	2%	·
CCOc1ccccc1OCC(=O)OCC(=O)c1c(N)n(CC(C)C)c(=O)n(C)c1=O	-2%	-16	35µM*	3%	i
COc1ccc(OC)c(NS(=O)(=O)c2ccc(-c3cc(C)no3)s2)c1	·	-11	·	1%	·
C=CCc1cc(Cl)ccc1OCCNCCOC	10%[15.4 µM]	-81*	14%	3%	i
Cc1cccc(CCNc2nc3ccccc3n3nnnc23)c1	4%	2	8%	9%	-87%*
O=C(NCCCCCCNC(=O)OCCO)OCCO	12%[15.4 µM]	-6	11%	1%	i
CCCS(=O)(=O)N1CCCC(C(=O)NC(C)c2ccc3c(c2)OCCO3)C1 (stereo unspecified)	-40%	-9	4%	0%	-114%*
Cc1cccc(CC(=O)N2CC(=O)Nc3ccc(C)cc3C2c2ccc(F)cc2)c1 (stereo unspecified)	·	-36	·	0%	·
Cc1ccc2nc(SCC(=O)Nc3ccc(F)cc3)nc(=O)n2c1	14µM*	10	17%	22%	i
SMILES	gsp agonist	RXFP1 antagonist	gsp antagonist	RXFP1 agonist	pAkt inh
Cc1[nH]n(-c2ccc([N+](=O)[O-])cc2)c(=O)c1C=NCCN1CCN(C(=O)C(C)C)CC1	?	8	-1%	25µM*	i
CCCc1ccc2oc(C(=O)NCCc3cnn(C)c3)c(C)c2c1	-4%	?	-14%	3%	i
O=c1[nH]c(=O)n(Cc2ccc(Oc3ccccc3)cc2)cc1Br	·	·	·	4%	·
Cc1noc(NS(=O)(=O)c2ccc(NC(=O)Nc3ccc(Cl)c(Cl)c3)cc2)c1C	?	6	-16%	0%	-107%*
CC(C)(C)C(=O)N1N=C(c2ccc(NS(C)(=O)=O)cc2)CC1c1cccs1 (stereo unspecified)	0%[15.4 µM]	?	11µM*	0%	i
O=C(CCCn1c(=S)[nH]c2ccsc2c1=O)NC1CCCCC1	?	?	-12%	13%	i
CCCCc1c(O)nc2sc3cc(OC)ccc3n2c1=O	-2%	0	-5%	2%	i
Cc1ccc(S(=O)(=O)C(CNC(=O)COc2ccccc2)c2cccs2)cc1 (stereo unspecified)	·	·	·	2%	·
COc1ccc2[nH]c(=O)c(COC(=O)c3ccco3)cc2c1	14%	1	13%	?	-114%*
CCOc1ccc(CNC(=O)C2CCN(c3nc4ccccc4nc3C(F)(F)F)CC2)cc1OC	·	·	·	0%	·
CN(C)CCN1CCN(c2cccc(Cl)c2)C1=O	·	9	·	·	·
N#Cc1ccccc1OCC(=O)NC(N)=O	10%	3	11%	3%	-111%*
CN(C)CCCNc1cc(C(C)(C)C)nc2c(-c3ccccc3)cnn12	?	-61*	1%	0%	i
COc1ccc(NC(=O)CCCc2nnc3n(C)c(=O)c4sccc4n23)cc1	?	4	10%	16µM*	·
O=C(NCCN1CCCCC1)c1ccc(Cn2c(SCc3ccc(F)cc3)nc3cccnc32)cc1	·	-7	·	4%	·
O=C(/C=C/c1ccc(Cl)cc1)c1cccnc1	-7%	·	22%	2%	i
Cc1cccc(NC(=O)c2ccc(COc3ccccc3)o2)n1	-22%	-4	4%	0%	i
COc1ccc(CN2C(=O)c3cccnc3C2=O)cc1S(=O)(=O)N1CCCC(C)C1 (stereo unspecified)	7.9µM*	14	14%	7.9µM*	i
CCOc1ccccc1C(=O)NCC(=O)NCC(C)(C)N1CCOCC1	4%	-1	-10%	1%	i
COc1ccc2[nH]c3c(=O)n(CCCCC(=O)N4CCC(C(N)=O)CC4)c(=S)[nH]c3c2c1	-3%	-95*	-4%	2%	i
O=C(CCS(=O)(=O)c1ccccc1)Nc1cccc(-c2nc3ccccc3s2)c1	-11%	?	40µM*	-5%	i
Cc1cc(NC(=O)c2cc(Cl)ccc2Cl)no1	-37%	25	-3%	0%	i
